{
  "source": "paper PMC4336329",
  "about": "(PLoS ONE, 2015)",
  "note": "The whole screen tested about 310,000 compounds, of which about 14,000 (4.5%) showed an effect of 50% or more. Effects have a minus sign here. Many of the other results were omitted from the sample, so strong results are more common in it than they were.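 Also: peak tail current of the secondary pulse compared with the same well before compound.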",
  "data": [
    {"target": "human ether-à-go-go-related gene (hERG) potassium channel (human, UniProt Q12809)", "sequence (Q12809 whole entry, looked up)": "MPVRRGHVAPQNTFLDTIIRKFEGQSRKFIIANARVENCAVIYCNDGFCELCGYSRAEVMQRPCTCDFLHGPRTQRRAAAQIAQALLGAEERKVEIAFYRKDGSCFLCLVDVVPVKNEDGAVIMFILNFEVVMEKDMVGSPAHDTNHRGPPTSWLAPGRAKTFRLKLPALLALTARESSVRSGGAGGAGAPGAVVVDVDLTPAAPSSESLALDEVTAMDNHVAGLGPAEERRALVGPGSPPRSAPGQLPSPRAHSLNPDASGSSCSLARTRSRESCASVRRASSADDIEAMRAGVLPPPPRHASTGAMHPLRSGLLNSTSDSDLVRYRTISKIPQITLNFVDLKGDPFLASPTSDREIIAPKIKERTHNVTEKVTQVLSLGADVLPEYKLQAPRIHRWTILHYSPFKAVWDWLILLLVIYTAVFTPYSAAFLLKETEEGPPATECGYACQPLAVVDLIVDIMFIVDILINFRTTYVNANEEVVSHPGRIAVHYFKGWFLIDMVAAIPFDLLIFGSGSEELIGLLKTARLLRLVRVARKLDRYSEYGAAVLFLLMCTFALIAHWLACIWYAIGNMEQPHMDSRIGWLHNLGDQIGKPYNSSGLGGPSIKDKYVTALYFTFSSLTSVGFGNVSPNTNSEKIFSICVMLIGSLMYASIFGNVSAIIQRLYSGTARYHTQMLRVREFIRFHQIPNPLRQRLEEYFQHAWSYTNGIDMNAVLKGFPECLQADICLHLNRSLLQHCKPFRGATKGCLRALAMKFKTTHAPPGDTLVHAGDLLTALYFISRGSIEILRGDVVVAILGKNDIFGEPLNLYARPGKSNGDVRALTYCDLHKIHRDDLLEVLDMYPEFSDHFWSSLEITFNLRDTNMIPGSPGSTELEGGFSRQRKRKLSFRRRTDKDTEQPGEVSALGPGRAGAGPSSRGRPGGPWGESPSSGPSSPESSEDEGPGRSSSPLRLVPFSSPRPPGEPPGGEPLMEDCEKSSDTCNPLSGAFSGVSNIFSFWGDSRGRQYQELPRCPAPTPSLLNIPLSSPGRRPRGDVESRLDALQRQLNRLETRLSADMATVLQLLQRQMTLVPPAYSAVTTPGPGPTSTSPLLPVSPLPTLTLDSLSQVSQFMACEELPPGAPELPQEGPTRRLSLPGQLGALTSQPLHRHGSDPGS", "experiment": "primary screen, population patch clamp on CHO cells stably expressing hERG; higher = less effect of the substance", "units": {"hERG current change (%, negative = inhibition) at 10uM": "%"}, "values": [
      {"smiles": "CN(C)S(=O)(=O)c1ccc(NC(=O)CSc2nc3ccccc3n2-c2ccccc2)cc1", "hERG current change (%, negative = inhibition) at 10uM": 24.2},
      {"smiles": "CNC(=O)CN(c1cc(C)ccc1OC)S(=O)(=O)c1ccc(C)cc1", "hERG current change (%, negative = inhibition) at 10uM": -0.703},
      {"smiles": "O=C(COc1ccc2c3c(c(=O)oc2c1)CCC3)NC1CCN(Cc2ccccc2)CC1", "hERG current change (%, negative = inhibition) at 10uM": -24.9},
      {"smiles": "CC(C)(C)CC(=O)Nc1nnc(SCC(=O)NC2CCCCC2)s1", "hERG current change (%, negative = inhibition) at 10uM": -36.5},
      {"smiles": "Br.CC(C)(C)C(=O)Cn1c(=N)n(Cc2ccccc2)c2ccccc21", "hERG current change (%, negative = inhibition) at 10uM": -48.2},
      {"smiles": "CCOC(=O)Cn1c2c(c(-c3ccccc3OC)cc1=O)CCCC2", "hERG current change (%, negative = inhibition) at 10uM": 2.38},
      {"smiles": "O=C1CC(=C(c2ccccc2)c2ccccc2)C(=O)N1CCCN1CCN(c2cccc(Cl)c2)CC1", "hERG current change (%, negative = inhibition) at 10uM": 1.35},
      {"smiles": "Cc1cccc(C)c1NC(=O)CN(C)CC(=O)N(C)CC(=O)Nc1ccccc1Br", "hERG current change (%, negative = inhibition) at 10uM": 14},
      {"smiles": "Cc1onc(-c2c(Cl)cccc2Cl)c1C(=O)NCCCN1CCOCC1", "hERG current change (%, negative = inhibition) at 10uM": 3.09},
      {"smiles": "CCOCCCN1CN(Cc2ccccc2)CNC1=S", "hERG current change (%, negative = inhibition) at 10uM": 14.3},
      {"smiles": "O=C(NC1CC1)C1=C[C@H](c2ccccc2)C[C@H](OCc2ccc(CO)cc2)O1", "hERG current change (%, negative = inhibition) at 10uM": -19.9},
      {"smiles": "CC(=O)NC1C(Oc2ccccc2C)OC2COC(c3ccco3)OC2C1O", "note": "(stereo not shown)", "hERG current change (%, negative = inhibition) at 10uM": 3.59},
      {"smiles": "CCOc1cc2c(cc1OCC)-n1cccc1C(c1cccc([N+](=O)[O-])c1)NC2.Cl", "note": "(stereo not shown)", "hERG current change (%, negative = inhibition) at 10uM": -59.9},
      {"smiles": "Cc1ccc(-c2c[n+](CC(=O)c3cccs3)c3n2CCC3)cc1.[Br-]", "hERG current change (%, negative = inhibition) at 10uM": 5.08},
      {"smiles": "OCCCc1nc2n(n1)C(c1ccccc1Cl)C=C(c1cccs1)N2", "note": "(stereo not shown)", "hERG current change (%, negative = inhibition) at 10uM": -5.71},
      {"smiles": "O=C(NCCCn1ccnc1)/C(=C\\c1cccnc1)NC(=O)c1ccccc1F", "hERG current change (%, negative = inhibition) at 10uM": -17.7},
      {"smiles": "O=C(COCC(=O)N/N=C/c1ccccc1F)N/N=C/c1ccccc1F", "hERG current change (%, negative = inhibition) at 10uM": -54.8},
      {"smiles": "O=c1oc2ccccc2cc1N1CCOCC1", "hERG current change (%, negative = inhibition) at 10uM": -7.08},
      {"smiles": "COC(=O)/C=C1\\C(=O)N(c2nc3ccc(OC)cc3s2)C(=S)N1c1ccc(F)cc1", "hERG current change (%, negative = inhibition) at 10uM": -7.23},
      {"smiles": "CCCCC1OC23CCCCC2C(C#N)(C(=N)O3)C1(C#N)C#N", "note": "(stereo not shown)", "hERG current change (%, negative = inhibition) at 10uM": 4.17},
      {"smiles": "O=C(NC1CCS(=O)(=O)C1)/C(=C\\c1ccc(F)cc1)NC(=O)c1ccccc1", "note": "(stereo not shown)", "hERG current change (%, negative = inhibition) at 10uM": -34.7},
      {"smiles": "COc1ccccc1-c1nnc2n1N=C(c1ccc(O)c(O)c1)CS2", "hERG current change (%, negative = inhibition) at 10uM": -0.453},
      {"smiles": "COC(=O)c1ccc(/C=N/NC(=O)c2cccc(F)c2)cc1", "hERG current change (%, negative = inhibition) at 10uM": 6.65},
      {"smiles": "COc1ccc(C(CNC(=O)Nc2ccc(Cl)cc2)N2CCN(C)CC2)cc1", "note": "(stereo not shown)", "hERG current change (%, negative = inhibition) at 10uM": -24.5},
      {"smiles": "CCOc1ccc(OCc2cccc(C(=O)N3CCCCCC3)c2)cc1", "hERG current change (%, negative = inhibition) at 10uM": -69.3},
      {"smiles": "CN(C)CCCNC(=O)/C=C/c1ccc(OCc2c(F)cccc2Cl)cc1", "hERG current change (%, negative = inhibition) at 10uM": -67},
      {"smiles": "Oc1ccc(/C=N/Nc2nccnc2Cl)cc1", "hERG current change (%, negative = inhibition) at 10uM": 1.47},
      {"smiles": "O=C(NCCCN1CCCC1)[C@H](CSCc1ccccc1)N1Cc2ccccc2C1=O", "hERG current change (%, negative = inhibition) at 10uM": -56.8}
    ]}
  ]
}
